High-throughput results: PubChem BioAssay, National Center for Advancing Translational Sciences (NCATS)
Cruzain inh Det – qHTS Assay for Promiscuous and Specific Inhibitors of Cruzain (with detergent) | Potency, µM, for inactives: max response, negative = inhibition, usual class: inhibitors | 200,000 tested, 0.43% active | AID 1478, 2009 | purified cruzain, Z-FR-AMC fluorescence, 0.01% Triton;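 further: plate controls were neutral wells for no effect and buffer without enzyme for full effect; nearly all actives have a fitted effect of over 40% in size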
Target sequence (P25779 123-467 limits assumed): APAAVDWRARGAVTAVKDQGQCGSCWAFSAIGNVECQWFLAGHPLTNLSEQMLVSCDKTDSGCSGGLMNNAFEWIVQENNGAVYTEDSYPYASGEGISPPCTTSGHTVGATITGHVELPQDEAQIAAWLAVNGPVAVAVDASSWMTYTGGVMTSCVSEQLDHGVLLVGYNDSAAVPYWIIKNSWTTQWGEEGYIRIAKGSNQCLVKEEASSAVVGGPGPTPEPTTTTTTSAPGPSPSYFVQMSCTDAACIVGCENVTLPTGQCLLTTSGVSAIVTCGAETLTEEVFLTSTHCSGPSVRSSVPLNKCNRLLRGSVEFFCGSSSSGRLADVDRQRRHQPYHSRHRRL
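Purified cruzain (1.5 nM final) was preincubated with compounds for 15 min at room temperature in 100 mM sodium acetate pH 5.5, 5 mM DTT, 0.01% Triton X-100. Reaction started with 2 uM Z-FR-AMC; AMC fluorescence change over 60 s gave activity.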
Cruzain noTriton – qHTS Assay for Promiscuous and Specific Inhibitors of Cruzain (without detergent) | 200,000 tested, 2.3% active | purified cruzain, Z-FR-AMC fluorescence, no detergent | Cruzipain (Trypanosoma cruzi), P25779 | Potency, µM, for inactives: max response, negative = inhibition, most hits filed as inhibitors;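 further: plate controls were enzyme without inhibitor for no effect and buffer without enzyme for full effect; nearly all actives have a fitted effect of over 40% in size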
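Purified cruzain at 1.5 nM, pre-incubated 15 min with compound at room temperature in 100 mM sodium acetate pH 5.5, 5 mM DTT, 0.00005% Triton X-100. Reaction started with 2 uM Z-FR-AMC; AMC fluorescence increase over 60 s gives rate.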
* marks the source's active call; other numbers are inactive results; ? = inconclusive; ! = repeats disagree. Most compounds without a hit are left out; they make up all but 2.6% or so of the library. The call rests on the fitted dose curve; in most records, active means well fitted curve in the direction sought with a large enough effect; inconclusive means small, poorly fitted or top-dose-only effect, or another doubt; inactive means no such curve, though single readings can be large; an effect the other way counts as inactive or inconclusive. Potency means the concentration at half of the fitted maximal effect.

SMILES | Cruzain inh Det | Cruzain noTriton
COc1cccc(/C(O)=C/c2nc3ccc(C(=O)NCCc4cccc(C)c4)cc3[nH]c2=O)c1 | -3% | 20µM*
CC(C)(c1cc(Br)c(OCC(Br)CBr)c(Br)c1)c1cc(Br)c(OCC(Br)CBr)c(Br)c1 (stereo not drawn) | -2% | -8%
CC1=C(C)CS(=O)N(c2ccc(S(N)(=O)=O)cc2)C1 (stereo not drawn) | 16µM* | 16µM*
Nc1nc(-c2ccccc2)cc(-c2ccccc2O)n1 | -12% | -17%
C=C1C[C@@]23CC4C5[C@@]6(C)C[C@H](O)C[C@@]57C2[C@H](O)[C@@H]1[C@H](O)[C@H]3[C@H]7N4C6 | 0% | -1%
N#C/C(=C\c1ccc(-c2ccccc2C(=O)O)o1)c1nc2ccccc2[nH]1 | -1% | -1%
CCn1c2ccccc2c2cc(/C(C)=N/O)ccc21 | -10% | 2%
CCCCC[C@H](O)/C=C/C=C\C=C\C=C\[C@@H](O)[C@@H](O)CCCC(=O)O | 1% | -1%
O=C(NCc1ccc2c(c1)OCO2)c1ccc2c(c1)N(Cc1ccc(F)cc1)C(=O)c1ccccc1S2=O (stereo not drawn) | 2% | -5%
C[C@@]12C[C@H](O)C3[C@H](CCC4=CC(=O)CC[C@]43C)[C@H]1CC[C@@H]2c1csc(-c2ccccc2)n1 (stereo partly drawn) | 2% | -7%
O=C(NC1=NCCS1)C12CC3CC(C1)CC(C(=O)NC1=NCCS1)(C3)C2 | 5% | -7%
O=C(NCCCN1CCN(Cc2ccccc2)CC1)C1CCN(c2nnc(-n3cccc3)s2)CC1 | -7% | -9%
CC(=O)c1cccc(NC(=O)CCCN2C(=O)COc3ccc(C)cc32)c1 | 18µM* | ?
CN(C)S(=O)(=O)c1cccc(NC(=O)COC(=O)c2ccc(Br)o2)c1 | -2% | 1%
CCOC(=O)c1c(NC(=O)CN2C(=O)c3ccccc3C2=O)sc(Cc2ccc3c(c2)OCO3)c1C | -1% | 10µM*
COc1ccccc1NC(=O)c1sc2nc3c(c(C(F)(F)F)c2c1N)CN(C(C)=O)CC3 | -3% | -5%
CS(=O)(=O)N1CCN(c2ccc(NC(=O)CSc3ccc(Cl)cc3)cc2)CC1 | 6% | 4µM*
COc1ccc(NS(=O)(=O)c2ccc3nc(COc4ccc5ccccc5c4)[nH]c3c2)cc1 | 5% | ?
Cc1cc(S(=O)(=O)NCc2ccccc2)ccc1OCC(=O)Nc1cccc([N+](=O)[O-])c1 | -5% | 25µM*
CCn1c2ccccc2c2cc(/C=N/NC(=O)c3ccc(O)cc3)ccc21 | ? | 25µM*
Cc1cc(C(=O)Nc2sc3c(c2C#N)CCC(C)C3)no1 (stereo not drawn) | -2% | -7%
Cn1c(SCC(=O)Nc2ccccc2)nc(O)cc1=O | -4% | -11%
[O-]/C(=C(\C(=S)Nc1cccc2ccccc12)[n+]1ccccc1)c1ccc2c(c1)OCCO2 | -6% | 13µM*
CCc1ccc(NC(=O)CSC2=Nc3ccccc3C3=NC(CCC(=O)NCc4ccccc4)C(=O)N23)cc1 (stereo not drawn) | 4% | 22%
O=S(=O)(c1ccc(F)cc1)N1CCN(c2nc(-c3ccc(F)cc3)cs2)CC1 | -1% | 10µM*
SMILES | Cruzain inh Det | Cruzain noTriton
Cc1cc(C)cc(NC(=O)CCN2C(=O)c3ccccc3Sc3ncccc32)c1 | -1% | 4%
CCOc1ccc(C2C(C#N)=C(N)Oc3c2c(=O)oc2ccccc32)cc1 (stereo not drawn) | -5% | -16%
Cc1sc2nc(SCC(=O)NCc3ccco3)n(Cc3ccccc3)c(=O)c2c1C | -3% | 4%
CC1=NN(C(N)=S)C(=O)C1N=Nc1ccc(C)cc1C (stereo not drawn) | -17% | ?
Cc1cccc(NC(=O)c2ccc(N3CCCCC3)c([N+](=O)[O-])c2)n1 | 0% | -9%
COc1ccc(CNC(=O)CN2C(=O)COc3ccc(S(=O)(=O)Nc4ccccc4)cc32)cc1 | -5% | -22%
CCOC(=O)CC(=O)CSc1nc(C)cc(C)c1C#N | 3% | 4%
COc1cccc(-n2nnnc2SCC(=O)Nc2nc3c(s2)CCCC3)c1 | -6% | 25µM*
Cc1cc(C)c(NC(=O)COc2ccccc2C(=O)Nc2ccc3c(c2)oc2ccccc23)c(C)c1 | -5% | 5µM*
COc1ccc(-n2cc(-c3ccccc3)c3c(NC4CCCC4)ncnc32)cc1 | -1% | 4%
COc1ccc(C)cc1NC(=O)C(OC(=O)c1ccc(Cl)c(S(=O)(=O)N(C)c2ccccc2)c1)c1ccccc1 (stereo not drawn) | 3% | 10µM*
Nc1ccc(N=Nc2ccccc2)c(N)n1 | -3% | 20µM*!
COc1ccccc1OCc1nnc(SCC(=O)Nc2ccc(C)cc2)n1C | 3% | 8%
CCOC(=O)c1cc(-c2ccc(OC)cc2)n(CCC(=O)Nc2cccc(C(C)=O)c2)c1C | -8% | 31%
COc1cccc(CNC(=O)Cn2nc(C)n3c(cc4cc(C)ccc43)c2=O)c1OC | 0% | 23%
O=C(Nc1nc(-c2cccs2)cs1)c1cc2ccccc2oc1=O | 0% | -1%
CCOc1ccc(CNS(=O)(=O)c2cc3c(cc2C)NC(=O)CO3)cc1 | 2% | -3%
CCOc1ccc(/C(C)=N/N2C(=O)C(CC(=O)Nc3ccc(OC)cc3[N+](=O)[O-])SC2=Nc2cccc(C)c2C)cc1 (stereo not drawn) | -1% | 10µM*
COc1ccc(NC(=O)c2ccc3ccccc3n2)cc1S(=O)(=O)Nc1ccccc1Cl | -2% | 13µM*
Cc1cccc(OCC(=O)Nc2ccc(N3CCCC3)cc2)c1C | ? | 3.2µM*
CCc1c(-c2ccccc2)nc2ccccc2c1C(=O)NCc1ccc(C)cc1 | 0% | 9%
COc1cc(/C=C(\C#N)c2nc3ccccc3[nH]2)cc(Br)c1OCc1ccc(F)cc1 | -4% | 25µM*
CCOC(=O)c1c(NC(=O)Cn2nc([N+](=O)[O-])c(Br)c2C)sc2c1CCC(C)C2 (stereo not drawn) | -4% | 13µM*
COc1ccc(NC(=O)N2CCN3CCCCC3C2)cc1OC (stereo not drawn) | -1% | 4%
COCc1cc(Sc2ccc(Cl)cc2)nc(-c2ccccc2)n1 | 0% | -6%
SMILES | Cruzain inh Det | Cruzain noTriton
CC(=O)c1cccc(NC(=O)c2cc(-c3ccc(Cl)s3)nc3ccccc23)c1 | -4% | 16%
CCOC(=O)c1sc(NC(=O)Nc2ccccc2F)nc1C | -3% | -7%
Cc1ccc(SCC(=O)Nc2ccc(N3CCN(C)CC3)c(F)c2)cc1 | -1% | -1%
CCc1c(C)sc2c1CCN(C(=O)Nc1ccc(F)c(Cl)c1)C2c1ccc(F)cc1 (stereo not drawn) | -1% | 10µM*
CN(C)c1cccc(C(=O)OCc2cc(=O)oc3cc(O)ccc23)c1 | -15% | -7%
O=C(c1ccc(-c2ccc(Cl)cc2)o1)N1CCN(c2ccc([N+](=O)[O-])cc2Cl)CC1 | -4% | 7.9µM*
COc1ccccc1-c1cc(C(=O)Nc2cc(Cl)ccc2O)no1 | -3% | -13%
CCc1ccc(C(=O)c2cn(CC(=O)Nc3ccc4c(c3)OCCO4)c3ccc(C)cc3c2=O)cc1 | -1% | 1%
CCC(=O)N1CCc2cc(Br)cc(S(=O)(=O)N(CC)Cc3ccccc3)c21 | -2% | -2%
CCN(C(=O)c1cc2c(=O)oc3ccccc3c2s1)c1ccc(C)c(C)c1 | 0% | -6%
COc1ccc(/C=C2\SC(=S)N(CCC(=O)NC3=NCCS3)C2=O)cc1OC | -12% | -15%
CCn1cc(C(=O)N2CCN(c3ccc(C)cc3)C(C)C2)c(=O)c2cc(S(=O)(=O)N3CCCC3)ccc21 (stereo not drawn) | -11% | ?
CN1C(=O)C2(c3ccccc31)N(c1ccccc1)C(=O)CS2(=O)=O (stereo not drawn) | 0% | ?
CCN(CC)CCCNC(=S)N1CCn2c(nc3ccccc32)C1 | 13µM* | -4%
COc1ccc(/C=C/C(=O)Oc2ccc(/C=N/NC(=O)COc3c(C)cccc3C)cc2)cc1 | 3% | 7.9µM*
O=C(Cn1c(=O)n(Cc2nc(-c3ccccc3)no2)c(=O)c2cc3c(cc21)OCO3)Nc1ccc(Cl)cc1 | -4% | 10µM*
